# Results: PubChem BioAssay (NCI)
# This is part of a sample that, as a whole, favours compounds with a hit. Of some 83,000 tested, about 20% had one in any assay.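 Negative percent growth values reflect cell death: -40 means 40% of the cells present at the start died, and -100 means all died.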 Values without a mark were called inactive. Active and inactive are the calls of the source. The calls were made as follows: active = growth percent below 10; inactive = the rest.
# Key:
# Assay in all cases: NCI-60 one-dose screen, 48 h (100 = growth as untreated, 0 = no growth, -100 = all killed)
# Details in all cases: 10 µM unless noted
# NCI-H226 lung = test system: NCI-H226 lung
# NCI-H322M lung = test system: NCI-H322M lung
# HOP-62 NSCLC = test system: HOP-62 NSCLC
# NCI-H460 lung = test system: NCI-H460 lung
# HOP-92 NSCLC = test system: HOP-92 NSCLC
# NCI-H522 lung = test system: NCI-H522 lung
# A549/ATCC NSCLC = test system: A549/ATCC NSCLC
# 786-0 renal = test system: 786-0 renal
# COLO 205 colon = test system: COLO 205 colon
# DU-145 prostate = test system: DU-145 prostate
# K-562 leukemia = test system: K-562 leukemia
# MALME-3M melanoma = test system: MALME-3M melanoma
# MDA-MB-231 breast = test system: MDA-MB-231 breast
# RXF 393 renal = test system: RXF 393 renal
# SF-268 CNS = test system: SF-268 CNS
# SF-295 CNS = test system: SF-295 CNS
# SF-539 CNS = test system: SF-539 CNS
# UACC-257 melanoma = test system: UACC-257 melanoma
# M14 melanoma = test system: M14 melanoma
# HCT-15 colon = test system: HCT-15 colon
SMILES,growth (NCI-H226 lung),growth (NCI-H322M lung),growth (HOP-62 NSCLC),growth (NCI-H460 lung),growth (HOP-92 NSCLC),growth (NCI-H522 lung),growth (A549/ATCC NSCLC),growth (786-0 renal),growth (COLO 205 colon),growth (DU-145 prostate),growth (K-562 leukemia),growth (MALME-3M melanoma),growth (MDA-MB-231 breast),growth (RXF 393 renal),growth (SF-268 CNS),growth (SF-295 CNS),growth (SF-539 CNS),growth (UACC-257 melanoma),growth (M14 melanoma),growth (HCT-15 colon)
CC(C)(C)Nc1nc2c(OCCc3ccccc3)cccn2c1-c1ccc(Cl)cc1,12.4%,24.6%,32.4%,16%,-24.9% (active),3.18% (active),16%,26.9%,-3.99% (active),48.2%,5.28% (active),1.51% (active),17.4%,-15.3% (active),45.5%,3.7% (active),21.7%,16.7%,26.8%,3.86% (active)
OC1CCN(CCCOc2c3ccc(Cl)cc3nc3c2oc2ccccc23)CC1,-6.33% (active),-16.3% (active),12.5%,-9.21% (active),-4% (active),-48.9% (active),9.13% (active),-30.7% (active),-69% (active),-0.646% (active),-7.34% (active),-81.2% (active),-14.7% (active),-74.3% (active),4.41% (active),-23.2% (active),-76.1% (active),-69.2% (active),-84.2% (active),-31.7% (active)
COc1cc(/C=C/C(=O)c2cc(OC)c(OC)c(OC)c2)ccc1OCc1ccccc1,48.6%,45.5%,40.8%,22.4%,58.4%,49.3%,38.8%,40.1%,93.4%,27.2%,10.2%,63.1%,47.7%,75%,43.3%,50.8%,8.77% (active),68.9%,65.7%,13.3%
OC1CCN(CCCOc2c3ccccc3nc3c2oc2ccccc23)CC1,-31.2% (active),-17% (active),5.52% (active),0.894% (active),-11.8% (active),-48.6% (active),-12.2% (active),7.21% (active),-63.8% (active),1.33% (active),6.75% (active),-32.6% (active),-31.5% (active),-43.1% (active),2.44% (active),-14.7% (active),-12.5% (active),-17.7% (active),-71.8% (active),-8.3% (active)
CCCCCCNC(=O)Oc1ccc(/C(=C(/C)c2ccccc2)c2ccc(OCCN3CCCCCC3)cc2)cc1,76.7%,87.5%,78.6%,6.58% (active),12.5%,85%,63.1%,-0.48% (active),21.7%,68.2%,-9.12% (active),12.2%,41.7%,9.02% (active),62.2%,36.3%,11.1%,-2.81% (active),-39.7% (active),9.9% (active)
Cc1cc(=O)oc2cc(OCCCOc3ccc(/C=C/C(=O)Nc4ccc(Cl)cc4)cc3)ccc12,79.5%,83%,90.2%,-6.83% (active),25.2%,82.6%,28.6%,46.4%,68.2%,73.6%,69.1%,56.6%,69.7%,44.9%,66.9%,77.7%,75.6%,81.5%,74.2%,60.4%
O=C(c1ccc(Cl)cc1)C1[C@H](c2ccc(Cl)cc2)[C@@H](c2ccccc2)NC12C(=O)Nc1ccc(Br)cc12 (stereo not given in full),38.1%,56.2%,58.6%,8.65% (active),-1.5% (active),66%,29.2%,24.6%,55.9%,46.8%,17%,62.7%,37.2%,6.62% (active),34.3%,35.4%,59.5%,57.7%,27.2%,24.6%
CN(C)CCCOc1c2ccc(Cl)cc2nc2c1oc1ccc(Cl)cc12,1.15% (active),18.8%,32.8%,-74.2% (active),3.27% (active),21%,-45.3% (active),-93.2% (active),-11.1% (active),-75.7% (active),-39.8% (active),0.745% (active),-48.3% (active),-86.6% (active),25.9%,11.9%,16.5%,41.3%,-49.5% (active),-80.5% (active)
O=C(CCCN1C(=O)/C(=C/c2ccccc2F)SC1=S)N1CCOCC1,110%,85.5%,119%,97.8%,86.4%,48.8%,93.1%,89.8%,126%,74.5%,59.7%,72.5%,73.4%,83.7%,95.6%,103%,92.7%,83.6%,77.6%,74.3%
Cn1cc(-c2cc(N)n3nc(-c4cn(C)c5ccc(Cl)cc45)cc3n2)c2cc(Cl)ccc21,111%,85.7%,102%,71.4%,95.3%,100%,87.9%,99.4%,119%,71.4%,26.5%,100%,71.1%,121%,78.8%,95.4%,94.2%,108%,53.4%,32.8%
N/C(=N\c1nc2c(Br)cccc2s1)C(Br)Br,48.9%,31.8%,39.8%,-20.4% (active),-3.75% (active),-75.1% (active),21.8%,-14.3% (active),1.7% (active),-21.8% (active),3.75% (active),-36.7% (active),-9.45% (active),-51.1% (active),49.2%,11.8%,-28.3% (active),51.4%,10.9%,-27.7% (active)
Cn1c(SCC(=O)c2cccs2)nc2ccccc2c1=O,91.9%,102%,85.9%,98.7%,87.3%,87.8%,99.6%,98.6%,111%,105%,78.5%,102%,88.2%,107%,92.7%,107%,94.6%,93.4%,97.8%,91.1%
CCN1C(=S)N(CC)C2C1N=C(SC)N2/N=C/C=C/c1ccccc1[N+](=O)[O-] (stereo not given),92.9%,92.3%,99.7%,93.5%,79.7%,93.6%,92.8%,101%,120%,101%,68.1%,93.8%,89.7%,115%,88.5%,90.4%,81.1%,109%,108%,79.2%
O=C1Nc2cc(Cl)ccc2/C1=C\c1ccc(OCc2ccc(Br)cc2F)cc1,-50.9% (active),-23.8% (active),-21.1% (active),-82.4% (active),-58.5% (active),-28.2% (active),-28.9% (active),-92.5% (active),12.4%,-13.2% (active),3.55% (active),-66.9% (active),-2.27% (active),-67.3% (active),-11.9% (active),-83.2% (active),-87.9% (active),8.13% (active),-43.9% (active),6.12% (active)
CCOC(=O)c1sc(N)c(C(=O)OCC)c1C,59.7%,83.1%,52.6%,92.5%,-7.89% (active),56.9%,65.3%,50.4%,68.4%,66.2%,53.2%,74%,37.4%,29.9%,42.7%,81.5%,38.1%,78.3%,78%,45.4%
